Calls of active or inactive are those of the source. The calls were made as follows: active = hit-call score of the fitted dose curve at least 0.9, where 1 is the maximum; inactive = score below 0.9.
How the values were obtained:
[1] = ATG_CRE_CIS: Attagene CIS-FACTORIAL HepG2 Assay for human cAMP Responsive Element (CRE) binding protein 3 (AID 2282926); conditions: HepG2 CRE cis-reporter, Attagene multiplexed mRNA; actives raise or lower the signal
Summary of the method: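 Human liver HepG2, transient MRTU transfection, 24 h compound exposure. Total RNA → oligo(dT) RT → PCR → 6-FAM primer extension → HpaI cut → CE. Activity called both directions vs DMSO.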

[2] = biological target: CCAAT/enhancer-binding protein beta (Homo sapiens) (UniProt P17676); experiment: ATG_C_EBP_CIS: Attagene CIS-FACTORIAL HepG2 Assay for human CCAAT/Enhancer Binding Protein (C/EBP) beta (AID 2282927); conditions: HepG2 Attagene cis-factorial transcription factor reporter; actives raise or lower the signal
Summary of the method: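 HepG2 transiently transfected with multiplexed reporter units under cis-regulatory promoters reporting endogenous C/EBPb activity. After 24 h exposure, reporter mRNA assayed by RT-PCR, fluorescent labelling, HpaI digestion and capillary electrophoresis; bidirectional fitting versus DMSO.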

[3] = ATG_CMV_CIS: Attagene CIS-FACTORIAL HepG2 Assay for human CMV (Internal Marker) (AID 2282928); conditions: HepG2 CMV promoter reporter, transcription factor profiling; actives raise or lower the signal;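 also: endpoint acts as a background internal control marker rather than a target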
Summary of the method: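 CMV internal-marker background readout in transiently transfected HepG2 cells bearing cis-regulated reporter units. Reporter mRNA is measured 24 h after dosing by RT-PCR and capillary electrophoresis, with bidirectional fitting against DMSO.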

[4] = ATG_DR4_LXR_CIS: Attagene CIS-FACTORIAL HepG2 Assay for human Liver X Receptor (LXR), DR4 submotif (AID 2282929); conditions: HepG2 Attagene DR4 cis-reporter, mRNA transcription; actives raise or lower the signal
Summary of the method: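 The endpoint is DR4-element-driven reporter transcripts after 24 h chemical exposure of transfected HepG2 cells. These were measured via RT-PCR and capillary electrophoresis, and gain or loss of signal was fitted relative to DMSO controls.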

[5] = biological target: Aryl hydrocarbon receptor (Homo sapiens) (UniProt P35869); experiment: ATG_Ahr_CIS: Attagene CIS-FACTORIAL HepG2 Assay for human Aryl Hydrocarbon Receptor (Ahr) (AID 2282930); conditions: HepG2 AhR cis-factorial reporter transcription; actives raise or lower the signal
Summary of the method: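 HepG2 cells transiently transfected with cis-element-driven multiplexed reporter units; endogenous AhR activity read as reporter mRNA 24 h after dosing, via RT-PCR, 6-FAM labelling, HpaI digestion and capillary electrophoresis. Bidirectional fit relative to DMSO.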

[6] = ATG_AP_1_CIS: Attagene CIS-FACTORIAL HepG2 Assay for human Activator Protein 1 (AP-1) (AID 2282931); conditions: HepG2 Attagene cis-factorial AP-1 reporter mRNA; actives raise or lower the signal
Summary of the method: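 Readout is reporter transcript level from endogenous transcription factor activity, quantified by RT-PCR with fluorescent primer extension and capillary electrophoresis. Transiently transfected HepG2 cells, 24 h exposure. Curves fitted both directions versus DMSO.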

[7] = ATG_AP_2_CIS: Attagene CIS-FACTORIAL HepG2 Assay for human Activator Protein 2 (AP-2) (AID 2282932); conditions: HepG2 AP-2 cis-reporter, Attagene transcription factor profiling; actives raise or lower the signal
Summary of the method: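 Multiplexed mRNA reporter assay in HepG2: cis-regulated units report endogenous factor activity after 24 h treatment. Fluorescence from capillary electrophoresis of RT-PCR products gives the signal, with DMSO as baseline.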

[8] = biological target: Retinoic acid receptor alpha (Homo sapiens) (UniProt P10276); experiment: ATG_DR5_RAR_CIS: Attagene CIS-FACTORIAL HepG2 Assay for human Retinoic Acid Receptor Alpha (RARE), DR5 submotif (AID 2282934); conditions: HepG2 Attagene cis-factorial RARE DR5 reporter, mRNA; actives raise or lower the signal
Summary of the method: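 HepG2 cells transiently transfected with multiplexed reporter units; DR5 cis-element drives reporter through endogenous transcription factors. After 24 h dosing, reporter mRNA quantified by RT-PCR, fluorescent labeling, HpaI digestion and capillary electrophoresis; bidirectional fitting versus DMSO.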

[9] = biological target: Transcription factor E2F1 (Homo sapiens) (UniProt Q01094); experiment: ATG_E2F_CIS: Attagene CIS-FACTORIAL HepG2 Assay for human E2F Transcription Factor 1 (AID 2282935); conditions: HepG2 Attagene cis-reporter, E2F reporter RNA transcripts; actives raise or lower the signal
Summary of the method: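 Measures reporter transcript levels via RT-PCR with capillary electrophoresis detection in HepG2 cells harboring cis-regulated reporter units; 24 h post-dose; bidirectional curve fitting with DMSO as baseline.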

[10] = ATG_E_Box_CIS: Attagene CIS-FACTORIAL HepG2 Assay for human Enhancer Box (E-box) (AID 2282936); conditions: HepG2 E-box cis-reporter transcription, actives raise or lower the signal
Summary of the method: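 First, HepG2 cells receive multiple cis-regulated reporter constructs by transient transfection. Next, chemicals are applied for 24 h. Finally, reporter mRNA is quantified via RT-PCR and capillary electrophoresis, with DMSO as baseline.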

[11] = ATG_M_61_CIS: Attagene CIS-FACTORIAL HepG2 Assay for M61 Transcription Factor (Internal Marker) (AID 2282937); conditions: HepG2 Attagene CIS-FACTORIAL M61 internal marker reporter; actives raise or lower the signal
Summary of the method: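 Readout is reporter mRNA by RT-PCR, fluorescent primer extension and capillary electrophoresis, with gain or loss fitted relative to DMSO. Transfected HepG2 cells carrying endogenous-TF-driven cis reporters were exposed to chemicals for 24 hours.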

[12] = ATG_EGR_CIS: Attagene CIS-FACTORIAL HepG2 Assay for human Early Growth Response 1 (EGR1) (AID 2282938); conditions: HepG2 Attagene CIS-FACTORIAL EGR reporter mRNA; actives raise or lower the signal
Summary of the method: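 After 24 h compound exposure, RNA from reporter-transfected HepG2 cells was reverse-transcribed, PCR-amplified, fluorescently labelled and resolved by capillary electrophoresis. EGR1 reporter transcript changes, up or down, were fitted against DMSO, reflecting endogenous transcription-factor activity.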

[13] = ATG_M_19_CIS: Attagene CIS-FACTORIAL HepG2 Assay for M19 Transcription Factor (Internal Marker) (AID 2282939); conditions: HepG2 Attagene CIS-FACTORIAL M19 internal marker reporter; actives raise or lower the signal
Summary of the method: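 Chemical-treated HepG2 (24 h) with MRTU constructs; reporter transcripts detected by fluorescent RT-PCR fragment analysis on capillary electrophoresis. Internal background marker, DMSO as baseline.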

[14] = ATG_Ets_CIS: Attagene CIS-FACTORIAL HepG2 Assay for human Erythroblast Transformation Specific (ETS) (AID 2282941); conditions: HepG2 ETS cis-reporter transcription, actives raise or lower the signal
Summary of the method: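 HepG2 cells transfected with multiple cis-regulated reporter units measuring endogenous ETS-driven transcription, 24 h after dosing. Reporter mRNA quantified by RT-PCR with capillary electrophoresis; bidirectional fit relative to DMSO.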

[15] = biological target: Hepatocyte nuclear factor 3-beta (Homo sapiens) (UniProt Q9Y261); experiment: ATG_FoxA2_CIS: Attagene CIS-FACTORIAL HepG2 Assay for human Forkhead box A2 (FOXA2) (AID 2282942); conditions: HepG2 cis-reporter transcription factor activity, 24 h; actives raise or lower the signal
Summary of the method: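 Endogenous transcription factor activity is captured via cis-element-driven reporter transcripts in transfected HepG2. Total RNA taken at 24 h post-dosing; labelled RT-PCR products resolved by capillary electrophoresis. Gain or loss fitted versus DMSO.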

[16] = ATG_FoxO_CIS: Attagene CIS-FACTORIAL HepG2 Assay for human Forkhead box O (FoxO) (AID 2282943); conditions: HepG2 Attagene cis-reporter, FoxO element, mRNA; actives raise or lower the signal
Summary of the method: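 HepG2 cells transiently transfected with cis-element-driven reporter units report endogenous FoxO activity. After 24 h chemical exposure, reporter mRNA quantified by RT-PCR, fluorescent labeling, HpaI digestion and capillary electrophoresis; bidirectional fit versus DMSO.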

[17] = ATG_GATA_CIS: Attagene CIS-FACTORIAL HepG2 Assay for human GATA Binding Protein (AID 2282944); conditions: HepG2 GATA cis-element reporter, Attagene multiplex mRNA; actives raise or lower the signal
Summary of the method: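 Transfected cis-reporter HepG2 cells were treated with chemicals for 24 hours. Total RNA was then converted to cDNA, amplified with reporter-specific primers and analysed by fluorescent capillary electrophoresis, using DMSO-treated wells as baseline.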

[18] = ATG_GLI_CIS: Attagene CIS-FACTORIAL HepG2 Assay for human Zinc Finger Protein GLI1 (AID 2282945); conditions: HepG2, Attagene cis-factorial reporter mRNA, GLI element; actives raise or lower the signal
Summary of the method: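 Transiently transfected HepG2 cells report endogenous transcription factor activity via cis-element-driven reporter units. After 24 h compound exposure, reporter mRNA was measured by RT-PCR with capillary electrophoresis; bidirectional fitting against DMSO baseline.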

[19] = ATG_ERE_CIS: Attagene CIS-FACTORIAL HepG2 Assay for Estrogen Response Element (ERE) (AID 2282940); conditions: HepG2 ERE cis-reporter, Attagene RNA transcript; actives raise or lower the signal
Summary of the method: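 Human liver cells (HepG2) bearing transiently transfected, promoter-regulated reporter units were exposed 24 h. Reporter mRNA induction was detected by capillary electrophoresis of labelled RT-PCR products and fitted bidirectionally to DMSO.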

[20] = ATG_BRE_CIS: Attagene CIS-FACTORIAL HepG2 Assay for human Bone Morphogenetic Protein (BMP) Response Element (BRE) (AID 2282933); conditions: HepG2 BMP response element reporter, Attagene transcription factor profiling; actives raise or lower the signal
Summary of the method: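 A HepG2 multiplex reporter system measured inducible reporter mRNA 24 h post-dosing. Detection: RT-PCR, 6-FAM primer extension, HpaI digestion, capillary electrophoresis. Activity fitted bidirectionally relative to DMSO.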

Measured: AC50

Aryl hydrocarbon receptor (Homo sapiens), sequence (P35869 whole entry, looked up): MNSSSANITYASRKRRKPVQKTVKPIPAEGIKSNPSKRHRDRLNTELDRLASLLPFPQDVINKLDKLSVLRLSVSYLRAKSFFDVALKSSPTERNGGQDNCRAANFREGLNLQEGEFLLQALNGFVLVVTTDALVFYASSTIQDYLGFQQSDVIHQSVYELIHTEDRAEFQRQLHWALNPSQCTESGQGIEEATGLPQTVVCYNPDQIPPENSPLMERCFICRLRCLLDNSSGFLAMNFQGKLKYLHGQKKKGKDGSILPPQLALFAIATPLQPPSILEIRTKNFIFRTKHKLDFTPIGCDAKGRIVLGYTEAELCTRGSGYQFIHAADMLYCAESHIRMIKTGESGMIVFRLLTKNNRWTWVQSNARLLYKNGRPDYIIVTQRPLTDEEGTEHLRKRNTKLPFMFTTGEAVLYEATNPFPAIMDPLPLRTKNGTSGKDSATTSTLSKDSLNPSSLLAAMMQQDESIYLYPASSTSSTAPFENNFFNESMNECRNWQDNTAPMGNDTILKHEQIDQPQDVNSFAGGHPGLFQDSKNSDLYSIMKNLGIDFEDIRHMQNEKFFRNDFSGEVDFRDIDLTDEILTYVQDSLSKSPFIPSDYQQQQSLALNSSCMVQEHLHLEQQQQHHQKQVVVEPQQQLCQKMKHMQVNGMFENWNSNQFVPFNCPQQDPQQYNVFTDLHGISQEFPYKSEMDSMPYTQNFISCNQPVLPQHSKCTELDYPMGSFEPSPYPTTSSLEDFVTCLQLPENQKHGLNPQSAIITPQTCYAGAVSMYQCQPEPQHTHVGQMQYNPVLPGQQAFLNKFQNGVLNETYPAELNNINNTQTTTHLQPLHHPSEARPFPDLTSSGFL
Hepatocyte nuclear factor 3-beta (Homo sapiens), sequence (Q9Y261 whole entry, looked up): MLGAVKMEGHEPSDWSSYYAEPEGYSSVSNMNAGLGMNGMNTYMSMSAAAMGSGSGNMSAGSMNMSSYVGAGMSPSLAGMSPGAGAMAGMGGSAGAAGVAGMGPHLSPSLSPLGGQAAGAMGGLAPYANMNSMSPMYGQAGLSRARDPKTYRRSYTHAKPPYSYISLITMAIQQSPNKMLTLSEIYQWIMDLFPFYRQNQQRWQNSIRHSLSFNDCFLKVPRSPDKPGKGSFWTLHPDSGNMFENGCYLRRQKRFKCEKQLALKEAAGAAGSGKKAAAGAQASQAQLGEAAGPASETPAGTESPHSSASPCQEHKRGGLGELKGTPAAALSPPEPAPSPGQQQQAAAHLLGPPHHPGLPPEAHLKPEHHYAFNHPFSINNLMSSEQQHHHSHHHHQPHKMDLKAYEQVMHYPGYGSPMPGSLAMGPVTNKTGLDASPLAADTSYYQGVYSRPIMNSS
CCAAT/enhancer-binding protein beta (Homo sapiens), sequence (P17676 whole entry, looked up): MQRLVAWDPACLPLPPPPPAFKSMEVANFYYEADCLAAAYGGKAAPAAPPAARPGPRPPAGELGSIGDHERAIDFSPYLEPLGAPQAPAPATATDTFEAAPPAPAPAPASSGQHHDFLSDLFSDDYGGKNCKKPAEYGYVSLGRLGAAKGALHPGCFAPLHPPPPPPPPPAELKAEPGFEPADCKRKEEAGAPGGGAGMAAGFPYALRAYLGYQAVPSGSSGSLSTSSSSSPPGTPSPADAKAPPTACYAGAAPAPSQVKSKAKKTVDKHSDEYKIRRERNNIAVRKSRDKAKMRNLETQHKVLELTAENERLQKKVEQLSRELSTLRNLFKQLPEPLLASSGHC
Transcription factor E2F1 (Homo sapiens), sequence (Q01094 whole entry, looked up): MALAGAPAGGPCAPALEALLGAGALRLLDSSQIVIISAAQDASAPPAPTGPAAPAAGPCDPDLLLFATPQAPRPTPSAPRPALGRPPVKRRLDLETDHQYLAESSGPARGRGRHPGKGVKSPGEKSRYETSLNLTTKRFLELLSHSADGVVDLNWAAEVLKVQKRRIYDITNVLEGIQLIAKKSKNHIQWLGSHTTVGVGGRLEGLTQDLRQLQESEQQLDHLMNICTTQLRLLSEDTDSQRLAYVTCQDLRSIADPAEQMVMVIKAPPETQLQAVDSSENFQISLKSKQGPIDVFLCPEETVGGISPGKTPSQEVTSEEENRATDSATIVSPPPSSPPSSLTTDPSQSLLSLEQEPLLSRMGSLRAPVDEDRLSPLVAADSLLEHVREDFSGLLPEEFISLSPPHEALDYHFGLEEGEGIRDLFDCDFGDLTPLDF
Retinoic acid receptor alpha (Homo sapiens), sequence (P10276 whole entry, looked up): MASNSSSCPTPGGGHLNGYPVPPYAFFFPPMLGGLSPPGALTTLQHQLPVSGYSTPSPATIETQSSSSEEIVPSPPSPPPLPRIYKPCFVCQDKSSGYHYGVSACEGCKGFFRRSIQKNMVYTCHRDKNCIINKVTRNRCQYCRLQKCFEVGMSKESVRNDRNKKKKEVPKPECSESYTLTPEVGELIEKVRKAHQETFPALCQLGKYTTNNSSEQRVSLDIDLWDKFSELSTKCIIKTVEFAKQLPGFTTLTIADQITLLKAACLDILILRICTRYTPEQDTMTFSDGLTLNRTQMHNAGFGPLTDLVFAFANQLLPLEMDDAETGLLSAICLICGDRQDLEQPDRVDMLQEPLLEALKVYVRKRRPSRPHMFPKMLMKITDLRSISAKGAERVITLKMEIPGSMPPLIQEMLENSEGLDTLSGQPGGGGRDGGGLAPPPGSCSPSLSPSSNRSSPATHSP

CCCCOCCOCCSC#N
inactive: [1] | [2] | [3] | [4] | [5] | [6] | [7] | [8] | [9] | [10] | [11] | [12] | [13] | [14] | [15] | [16] | [17]

CC1(C)[C@H]2CC[C@]1(C)[C@H](O)C2
inactive: [1] | [2] | [3] | [4] | [5] | [6] | [7] | [10] | [11] | [12] | [13] | [14] | [15] | [16] | [17] | [18]

CCCCCCCCC
active: [19] 63.2 µM
inactive: [1] | [2] | [3] | [4] | [5] | [6] | [7] | [9] | [10] | [11] | [12] | [13] | [14] | [15] | [16] | [17] | [18]

CCOC(=S)SSC(=S)OCC
inactive: [1] | [2] | [3] | [4] | [5] | [6] | [20] | [9] | [10] | [11] | [12] | [13] | [19] | [14] | [15] | [16] | [17] | [18]

OCc1cccnc1
inactive: [1] | [2] | [3] | [4] | [5] | [6] | [7] | [9] | [10] | [11] | [12] | [13] | [19] | [14] | [15] | [17]

ClCCCl
inactive: [1] | [2] | [3] | [4] | [5] | [6] | [20] | [9] | [10] | [11] | [12] | [13] | [19] | [14] | [16] | [17] | [18]

CCCCCCCCCCCCN
active: [4] 10.2 µM
inactive: [1] | [2] | [3] | [5] | [6] | [7] | [9] | [10] | [11] | [12] | [13] | [14] | [15] | [16] | [17]

CC(C)C(C)(C)C(C)(C)C(C)(C)S
inactive: [1] | [2] | [3] | [4] | [5] | [6] | [7] | [9] | [10] | [11] | [12] | [13] | [19] | [14] | [15] | [16] | [17] | [18]

Reference: PubChem BioAssay (EPA / NIEHS)
